Rows were chosen to be rich in hits. Some 12% of all compounds tested hit in one or more screens of this group.
G9a block: G9a (human) methyltransferase inhibition | Q96KQ7 | G9a H3K9 monomethylation, AlphaScreen, 2 h | Potency, µM (highest dose often 102 µM), inactives show at the top dose activity, negative = inhibition, most hits filed as inhibitors | hit rate 8.8% among 350,000 | AID 504332; note: % is set by controls: 0 for no effect and ±100 for the full control effect; nearly all actives have a fitted effect of over 75% in size
Target sequence (Q96KQ7 913-1193 limits assumed): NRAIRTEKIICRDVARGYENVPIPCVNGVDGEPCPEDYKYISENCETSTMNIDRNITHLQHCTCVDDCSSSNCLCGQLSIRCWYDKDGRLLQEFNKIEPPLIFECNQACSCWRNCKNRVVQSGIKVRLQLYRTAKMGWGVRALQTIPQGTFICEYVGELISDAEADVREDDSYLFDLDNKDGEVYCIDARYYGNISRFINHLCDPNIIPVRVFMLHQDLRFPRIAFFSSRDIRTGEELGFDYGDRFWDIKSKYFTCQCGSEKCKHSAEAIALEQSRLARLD
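Compounds were preincubated with 20 nM G9a for 15 min, after which biotinylated H3K9 peptide (500 nM) and SAM (20 uM) started a 2 h room-temperature reaction. Monomethylated product was quantified by antibody-based AlphaScreen chemiluminescence.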
TDP1 inh: blocks human tyrosyl-DNA phosphodiesterase 1; recombinant TDP1, AlphaScreen DNA substrate cleavage; Potency, µM (top dose mostly 130 µM), without a hit: at the top dose activity change, negative = inhibition, actives largely listed as inhibitors; hit rate 0.28% among 350,000; note: % is set by controls: 0 for no effect and ±100 for the full control effect; nearly all actives have a fitted effect of over 40% in size
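Recombinant E. coli-expressed Tdp1 (1 nM) preincubated with compound 15 min at RT, then 5'-biotin/3'-phosphotyrosine-FITC DNA substrate (15 nM) added for 5 min. AlphaScreen beads (10 ug/ml) added, 10 min RT; tyrosine-FITC cleavage read as signal loss.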
BAZ2B inh: BAZ2B (human) inhibition; Potency, µM (series often up to 114 µM), for the others: at the highest dose activity change, negative = inhibition, hits mostly inhibitors; hit rate 4.4% among 360,000; AlphaScreen BAZ2B-H3K14Ac peptide displacement; AID 504333; note: % is set by controls: 0 for no effect and ±100 for the full control effect; nearly all actives have a fitted effect of over 60% in size
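AlphaScreen displacement of biotin-H3(5-23)K14Ac peptide (50 nM final) from BAZ2B (50 nM final) in PBS pH 7.4, 0.01% Tween-20; complex preformed 30 min RT, then compounds (top 110 uM) 30 min RT, beads 20 min dark.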
JMJD2A Tudor: blocks the human JMJD2A Tudor domain. hit rate 4.4% among 390,000. Potency, µM (top dose mostly 114 µM), inactives show top-dose activity change, negative = inhibition, usual class: inhibitors. AlphaScreen JMJD2A-Tudor / H3K4me3 peptide binding; note: % is set by controls: 0 for no effect and ±100 for the full control effect; nearly all actives have a fitted effect of over 50% in size
Sfp PPTase inh: Sfp phosphopantetheinyl transferase inhibition. Potency, µM, for inactives: largest response in the series, negative = inhibition, most hits filed as inhibitors. hit rate 3.5% among 310,000. Q9F4F7. Biochemical Sfp PPTase activity, qHTS;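 note: the enzyme is Sfp with the accession as filed and its product quenches rhodamine fluorescence; 0% = enzyme reaction without inhibitor and -100% = no enzyme wells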
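Sfp 15 nM + cpd, 15 min RT; start w/ rhodamine-CoA 5 uM, BHQ-2-YbbR 12.5 uM (final); 50 mM Hepes pH 7.6, 10 mM MgCl2, 0.01% NP-40, 0.01% BSA; read 525/598 nm at 0 and 30 min.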
HP1b binding inh: HP1-beta chromodomain-methylated histone interaction inhibition. AlphaScreen HP1-beta / biotin-H3K9me3 peptide binding. Potency, µM (titrated, usually from 114 µM), inactives show top-dose activity change, negative = inhibition, usual class: inhibitors. hit rate 0.56% among 390,000. AID 540317; note: nearly all actives have a fitted effect of over 70% in size
Target sequence (P83916 whole entry, looked up): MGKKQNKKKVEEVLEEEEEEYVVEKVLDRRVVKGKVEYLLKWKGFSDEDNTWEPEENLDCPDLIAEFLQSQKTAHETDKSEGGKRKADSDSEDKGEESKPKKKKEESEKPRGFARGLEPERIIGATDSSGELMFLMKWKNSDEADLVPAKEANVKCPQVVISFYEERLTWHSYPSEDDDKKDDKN
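Compound inhibition of the preformed complex between 50 nM HP1-beta and 50 nM biotinylated H3K9me3 peptide was read by AlphaScreen. Buffer was PBS pH 7.4 with 0.01% Tween-20. Incubations ran 30 min at room temperature, with 10 ug/mL donor/acceptor beads.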
Starred values were filed as active, the others as inactive; ? = inconclusive; . = no result shown; [ ] = remark or other dose. Calls come from the whole dose curve; as a rule, active = well fitted curve in the direction sought with a large enough effect; inconclusive = small, poorly fitted or top-dose-only effect, or another doubt; inactive = no such curve, though single readings can be large; an effect the other way counts as inactive or inconclusive. Potency is the fitted concentration of half-maximal effect.

SMILES | G9a block | TDP1 inh | BAZ2B inh | JMJD2A Tudor | Sfp PPTase inh | HP1b binding inh
Cc1ccc(C(C)C)c(OCC(=O)Nc2ccc3c(c2)nc(CN2CCCC2)n3C)c1 | 45µM* | 6% | 11µM* | ? | ? | 20%
CCC(=O)Nc1ccc(N2CCN(Cc3ccccc3)CC2)cc1 | 50µM* | 4% | -6% | -16%[11.4 µM] | 12% | 26%
CCOC(=O)Cn1c(COc2ccccc2OC)[n+](C)c2ccccc21 | . | . | . | -1% | . | 48%
O=C(O)CCC(=O)Nc1ccc(/C=C/C(=O)C2CC2)cc1 | -25% | 6% | -23% | -14%[11.4 µM] | 10% | 16%
COc1ccc(NC(=O)C2=CC(c3ccc(OC)cc3)=NS(=O)(=O)N2C)cc1 | . | . | -38% | ? | 13% | -16%
Cc1c(Cl)c(-c2n[nH]c(=S)n2Cc2ccco2)nn1C | 7.9µM* | 5% | -9% | 8.9µM* | -9% | 20%
CC(=O)Nc1sc(N)nc1-c1ccccc1 | ? | 3% | 4% | -28% | ? | 12%
CC(=O)NC(=S)NNC(=O)CCc1ccccc1 | 8.9µM* | -4% | -2% | ? | ? | 7%
CCOc1ccc(-c2nc(S(=O)(=O)c3ccccc3)c(N3CCOCC3)o2)cc1 | 50µM* | 8% | -36% | -20% | ? | 31%
CCc1c(C(=O)Nc2ccccc2)c(C)[nH]c(=S)c1C#N | 1.6µM* | 7% | -8% | 7.1µM* | 56µM* | ?
Cc1nnc(NC(=O)c2ccccc2NC(=O)c2ccccc2)s1 | 50µM* | -12% | -17% | -7% | -9% | 48%
COCc1cc(CN2CCN(Cc3ccsc3)C(CCO)C2)ccc1OC (centres undefined) | 3% | -1% | -13% | -1% | 17% | 20%
Cc1ccc(NC(=O)CN2C(=O)N/C(=C\c3cccn3-c3cccc(C(=O)O)c3)C2=O)cc1 | 8.9µM* | 2.8µM* | 10µM* | 22µM* | 40µM* | 71µM*
CC1CCCCN1Cc1c(O)ccc2c(=O)c(-c3ccc(Cl)cc3)c(C(F)(F)F)oc12 (centres undefined) | -27%[59 µM] | . | 1% | -16% | . | 27%
COc1ccc(NC(=O)Cn2nc(-c3ccncc3)ccc2=O)cc1Cl | 1%[59 µM] | 7% | 4% | -12% | . | 14%[57 µM]
O=C(CNC1CCCC1)Nc1cc(Cl)ccc1[N+](=O)[O-] | 45µM* | 3% | 56µM* | 1µM* | 56µM* | 40µM*
CCn1c(SCc2nc3ccccc3s2)nnc1-c1ccccc1 | ? | 0% | -5% | -10% | 19% | 38%
Cc1ccc2oc(=O)n(CCNC(=O)Nc3ccc(Cl)cc3)c2c1 | 2%[59 µM] | 0% | -8% | -17% | . | 39%
CCOc1ccc(NC(=O)[C@H]2O[C@@H]3OC(C)(C)O[C@@H]3[C@H]3OC(C)(C)O[C@H]32)cc1 | 7%[59 µM] | 3% | -3% | -7% | . | 39%
Cc1nc(N)sc1-c1csc(N(C)c2ccc(O)cc2)n1 | 45µM* | 9% | -69% | 56µM* | 6% | -54%
Cc1cc(C(=O)NC2CCCc3c2cnn3-c2ccc(C(C)(C)C)cc2)nn1C (centres undefined) | -2% | 4% | -27% | -26% | -2% | 16%
COc1ccc(/C=C(/C#N)C(=O)Nc2ccccc2C)cc1C(=O)O | 21%[59 µM] | 3% | -8% | -27% | -14% | 27%
Cc1n[nH]c(=S)n(/N=C/c2cccs2)c1=O | 8% | 7% | -2% | 25µM* | ? | 22%
CCOc1cc(CNC(=O)C2CCN(c3nc4ccccc4[nH]3)CC2)cc(OCC)c1OCC | -3%[59 µM] | 8% | 3% | -12% | . | 22%[57 µM]
O=[N+]([O-])c1cccc2ccc(/C=C/c3ccc(F)cc3)nc12 | 13µM* | 0% | ? | ? | 2% | -16%
SMILES | G9a block | TDP1 inh | BAZ2B inh | JMJD2A Tudor | Sfp PPTase inh | HP1b binding inh
Cc1nc(N/N=C/c2ccccn2)sc1C | ? | 11% | ? | -35% | -10% | -16%
C=CCn1cc(/C=N/NC(=O)COc2cccc3cccnc23)c2ccccc21 | ? | 8% | ? | ? | ? | 9%
COc1ccccc1-c1cc2nc(C)c(CCC(=O)NCc3ccco3)c(C)n2n1 | 50µM* | 2% | -9% | ? | 10% | 13%
O=C1c2nccnc2C(=O)N1c1ccc(C(F)(F)F)cc1 | 50µM* | -3% | -39% | -14% | 9% | 25%
O=C[C@@H]1CCCN1C(=O)[C@@H]1CCCN1C(=O)OCc1ccccc1 | 8.9µM* | 4% | . | . | 56µM* | .
Cc1cnc(NC(=O)CCCc2nc3ccccc3s2)s1 | 35µM* | 2% | -9% | -7% | 40µM* | 8%
C=CCNC(=S)Nc1sc2c(c1C(=O)OCC)CC(C(C)C)OC2 (centres undefined) | 25%[12.7 µM] | -5% | 3% | -21% | 8% | 18%
O=C(COc1cccc(Cl)c1)NNC(=S)Nc1ccccc1 | 7.1µM* | 1% | 9% | -29%[57.1 µM] | -4% | ?
S=c1[nH]nc(-c2ccccn2)n1/N=C/c1ccc(Cl)cc1 | 2.2µM* | 0% | 18µM* | 5.6µM* | 11% | 0%
COc1ccc(OCC(=O)N/N=C/c2ccc(OC)c(OC)c2C(=O)O)cc1 | 2%[59 µM] | 3% | -3% | 3% | 1% | 34%
CC(=O)N1CCN(C(=O)CSc2nc3c(cnn3-c3ccccc3)c(=O)[nH]2)CC1 | -38% | -14% | -7% | 8% | 12% | 28%
COCCCNC(=O)c1ccc(NC(=O)N2CCCCc3ccccc32)cc1 | 5%[59 µM] | 3% | 5% | -16% | . | 18%
CCc1ccccc1NC(=O)CCS(=O)(=O)c1ccc(OC)cc1 | 14µM* | . | ? | 89µM* | -16% | ?
COc1ccc(C(=O)CSc2ccc(-c3ccco3)nn2)cc1 | 22µM* | 5% | 50µM* | -32% | 16µM* | 22%
CCOc1ccc(CCn2c(-c3ccco3)nc3ccccc3c2=O)cc1OCC | ? | 8% | ? | -23% | 56µM* | 6%
O=C(CSc1n[nH]c(=O)n1Cc1ccccc1)Nc1ccc(N2CCOCC2)cc1 | 56µM* | -9% | 4% | -12% | . | 6%
Cc1onc(-c2ccccc2)c1-c1n[nH]c(=S)n1-c1ccccc1 | . | . | . | 63µM* | . | -21%

Source: PubChem BioAssay (National Center for Advancing Translational Sciences (NCATS))
